Screens from PubChem BioAssay.
Compounds with a hit are over-represented: about 9.2% of the library has one in this group of screens.
HTT cytoprotect: protects HTT-Q103 PC12 cells, measured by ATP | PC12 HTT-Q103 induced, cytoprotection, ATP luminescence, 40 h | Potency, µM (titrated, usually from 56.4 µM), for the others: cytoprotection (ATP increase), actives largely listed as activators | 0.14% of 230,000 active; active = well fitted curve in the direction sought with a large enough effect; inconclusive = small, poorly fitted or top-dose-only effect, or another doubt; inactive = no such curve, though single readings can be large; an effect the other way counts as inactive or inconclusive; also: % of control where 0% means no effect; nearly all actives have a fitted effect of over 45% in size
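Compounds added alongside 100 nM tebufenozide, which induces toxic Q103 huntingtin exon 1-GFP in stable PC12 cells; surviving cells quantified by luminescent ATP measurement. Medium: phenol red-free DMEM, 5% equine and 5% calf serum.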
HPGD inh: blocks human HPGD enzyme activity; P15428; purified HPGD, NADH fluorescence kinetic, PGE2 substrate; Potency, µM, for inactives: at the top dose activity change, negative = inhibition, actives largely listed as inhibitors; 4.3% of 150,000 active; AID 894; also: % is scaled to controls: 0 for no effect and ±100 for the full control effect
Target sequence (P15428 whole entry, looked up): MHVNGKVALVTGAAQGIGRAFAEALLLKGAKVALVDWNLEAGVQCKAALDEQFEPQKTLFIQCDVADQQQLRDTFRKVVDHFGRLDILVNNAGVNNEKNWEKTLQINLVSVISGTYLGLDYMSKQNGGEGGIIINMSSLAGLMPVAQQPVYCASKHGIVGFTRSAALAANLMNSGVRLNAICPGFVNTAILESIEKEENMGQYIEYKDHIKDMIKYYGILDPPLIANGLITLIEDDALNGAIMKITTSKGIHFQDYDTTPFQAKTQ
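20 nM HPGD preincubated 15 min at room temperature with compound in 50 mM Tris-HCl pH 8, 0.01% Tween 20. Started with 1 mM NAD+ and 30 uM prostaglandin E2; NADH fluorescence (360/450 nm) read 5 times over 30-s intervals, last minus first.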
KDM4E inh: JMJD2E (human) inhibition. Potency, µM (highest dose often 57.1 µM), inactives show at the top dose activity change, negative = inhibition, hits mostly inhibitors. B2RXH2. JMJD2E catalytic domain, FDH-coupled NADH fluorescence (FDH is formaldehyde dehydrogenase). 1.6% of 230,000 active;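 also: 0% = wells with enzyme and -100% = buffer wells without enzyme; nearly all actives have a fitted effect of over 50% in size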
Target sequence (B2RXH2 1-337 limits assumed): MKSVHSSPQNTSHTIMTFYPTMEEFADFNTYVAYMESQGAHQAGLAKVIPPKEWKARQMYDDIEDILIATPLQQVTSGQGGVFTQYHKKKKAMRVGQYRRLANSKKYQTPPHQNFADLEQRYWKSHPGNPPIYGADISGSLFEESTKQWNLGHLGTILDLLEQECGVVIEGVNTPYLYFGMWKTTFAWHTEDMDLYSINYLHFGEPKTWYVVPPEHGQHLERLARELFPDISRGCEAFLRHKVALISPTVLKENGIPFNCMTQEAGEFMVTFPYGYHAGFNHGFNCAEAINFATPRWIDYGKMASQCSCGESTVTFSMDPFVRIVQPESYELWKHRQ
ALDH1A1 block: inhibitors of human aldehyde dehydrogenase 1A1; P00352; Purified ALDH1A1, NADH fluorescence, propionaldehyde substrate; Potency, µM (doses to about 75.3 µM), inactives show at the top dose activity, negative = inhibition, usual class: inhibitors; 7.3% of 220,000 active;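 also: plate controls were no enzyme wells and a reference inhibitor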
LMNA splice mod: LMNA splicing modulation | HeLa LMNA splicing GFP/RFP minigene ratio, 48 h | Potency, µM (titrated, usually from 46.1 µM), for inactives: at the top dose ratio change, negative = inhibition, hits mostly inhibitors | 0.01% of 200,000 active; active = well fitted inhibition curve with a large enough effect in the signal ratio, with a control signal flat, not every such curve was filed as active; inconclusive = small, poorly fitted or top-dose-only effect, or effect the other way, or a change in a side signal; the % refers to the signal ratio; also: % is scaled to controls: 0 for no effect and ±100 for the full control effect
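Read-out is the ratio of GFP to DsRed2 object intensity, acquired by 488 nm laser-scanning cytometry on HeLa lamin A-EGFP minigene reporter cells. Compound incubation 48 hrs at 37 °C in Opti-MEM with 2% FBS; DMSO 0.5% final.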
HTT aggregate: reduces HttQ103-GFP aggregates in PC12 cells; PC12 HttQ103-GFP aggregates, Acumen cytometry, 40 h; 1.1% of 220,000 active; Potency, µM (titrated, usually from 46.1 µM), without a hit: top-dose activity change, negative = inhibition, hits mostly inhibitors; active = well fitted curve in the direction sought with a large enough effect; inconclusive = small, poorly fitted or top-dose-only effect, or another doubt; inactive = no such curve, though single readings can be large; an effect the other way counts as inactive or inconclusive; also: % is scaled to controls: 0 for no effect and ±100 for the full control effect; nearly all actives have a fitted effect of over 60% in size
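Read-out: GFP aggregate count by laser scanning cytometer (488 nm excitation, 500-530 nm emission, 1–25 µm objects >6 SD above background). Cells: PC12, inducible HTTex1-Q103-GFP, 100 nM tebufenozide; compounds titrated.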
* hit, by the source's call; ? = inconclusive; nt = no result shown; [ ] = another dose, or the depositor's remark. Unless noted, calls follow the shape of the dose curve; as a rule, active = well fitted inhibition curve with a large enough effect (not every such curve was filed as active); inconclusive = small, poorly fitted or top-dose-only effect, or another doubt; inactive = no such curve, though single readings can be large or run the other way. Potency is read from the fitted curve at half-maximal effect.

SMILES	HTT cytoprotect	HPGD inh	KDM4E inh	ALDH1A1 block	LMNA splice mod	HTT aggregate
NC1(C(=O)O)C[C@H](C(=O)O)[C@H](C(=O)O)C1 (stereo not given in full)	?	2%	-26%	-2%	nt	nt
CCCC(=O)c1cc(O)c(O)cc1O	-12%	6.3µM*	nt	?	nt	nt
CCN1C(=O)C2C(C1=O)N1C(c3cccs3)C3C(=O)N(CC)C(=O)C3N1C2c1cccs1 (stereo not given)	-2%	-3%	19%	5%	17%	28µM*
CCOC(=O)C(=O)N1CCC(C(=O)OCC)CC1	8%[10 µM]	nt	6%	-1%	nt	-7%[9.22 µM]
Cc1ccc(C(=O)NCc2ccc(Cl)cc2)o1	12%	14µM*	-2%	-1%	-6%	-2%
C=CCSC1=N/C(=C\c2sccc2C)C(=O)S1	18%	-12%	-6%	2%	-8%	-7%
CCN(CC)c1ccc(/C=N/Nc2ccccc2)c(O)c1	-11%	28µM*	16µM*	3.5µM*	21%	16%
COc1ccc(C(=O)ON=C2CCN(c3ccc([N+](=O)[O-])cc3)CC2)cc1	-6%	-13%	4%	4µM*	16%	11%
CC/C(O)=C1\C(=O)CC(c2ccccc2)CC1=NC(C)C (stereo not given)	-26%[10 µM]	-15%	-3%	-7%	5%	-28%
Cc1ccc(N2C(=O)[C@@H]3[C@H](C2=O)C2c4ccccc4C=NN2[C@@H]3C(=O)c2ccc(Cl)cc2)cc1 (stereo not given in full)	21%[10 µM]	-26%	-12%	-13%	8%	17%
COc1ccc(/C=C2/C(=O)N(CC3CCCO3)C(=S)N2C)c(OC)c1 (stereo not given)	-5%	-18%	-3%	13µM*	8%	18%
N#Cc1c(Nc2ccccc2)sc(C(=O)c2ccccc2)c1N	20%[10 µM]	-29%	1%	13µM*	-8%	-5%
CCC(c1nnnn1Cc1cccs1)N1CCN(C(=O)c2ccco2)CC1 (stereo not given)	21%[10 µM]	nt	0%	?	-7%[46 µM]	22%[9.22 µM]
Cc1ccc(/C=C/c2onc(C)c2S(=O)(=O)N2CCC(C(=O)Nc3ccc(C)c(N(C)C)c3)CC2)cc1	nt	nt	nt	nt	3%[46 µM]	nt
CCn1c(Cc2cccn2C)nnc1SCC(=O)c1ccc(C)cc1	27%[10 µM]	?	?	10µM*	3%	1%[9.22 µM]
CCCc1c(C(=O)NNc2ccccc2OC)cnn1-c1ccccc1	-15%[10 µM]	nt	-3%	7.9µM*	nt	3%[9.22 µM]
COC(=O)c1c(NC(=O)C2C3CCC(O3)C2C(=O)O)sc2c1CCCCCC2 (stereo not given)	nt	-27%	-3%	3%	?	-14%
CCn1c(/C=C2/C(=O)N(C)c3ccccc32)nc2ccccc2c1=O	20%	-39%	?	9.5µM*	-7%	11%
COC(=O)c1ccc2c(c1)SC1=C(CCCC1=O)N2	-11%	40µM*	-9%	4%	-6%	?
CCOC(=O)c1nc(N)c(C(=O)OCC)[nH]1	-20%	?	?	?	7%	3.5µM*
CC(=O)Nc1nonc1-n1nnc(C(=O)NCc2ccccc2)c1C	0%[1.9 µM]	?	6%	11µM*	14%	6%
COc1ccc(Nc2oc(COc3ccc(Cl)cc3)nc2C#N)cc1	-23%	28µM*	-7%	-6%	0%	?
CCn1c(CNc2ccc(OC)cc2)nnc1SCC(=O)Nc1ccc(F)cc1	5%[1.9 µM]	-4%	2%	-3%	-1%	-4%
Cn1cc([N+](=O)[O-])c(C(=O)NCc2ccccc2)n1	-3%[10 µM]	nt	-3%	nt	nt	-2%[9.22 µM]
O=C(/C=C\c1ccco1)c1ccc(NC(=O)c2ccco2)cc1	-3%[10 µM]	nt	?	?	?	5%[9.22 µM]
SMILES	HTT cytoprotect	HPGD inh	KDM4E inh	ALDH1A1 block	LMNA splice mod	HTT aggregate
Fc1ccc(-c2ccnc(=S)[nH]2)cc1	19%[10 µM]	18µM*	-4%	?	-12%	12%
O=C(Oc1ccc(Cl)cc1)c1ccc(N2CCOCC2)c([N+](=O)[O-])c1	-1%[10 µM]	-18%	7%	?	-10%	-5%
COc1ccc(NC(=O)c2c(NC(=O)CNCc3ccco3)sc3c2CCC3)cc1	-9%	-17%	4%	?	?	12%
Cc1cc(C)c(C#N)c(SCS(=O)Cc2ccc(Cl)cc2)n1 (stereo not given)	-22%	-17%	4%	?	-4%	-1%
CC(C)(CNc1ccc([N+](=O)[O-])cc1C#N)N1CCOCC1	-9%[10 µM]	nt	-26%	2.2µM*	?	13%
CC(=O)/C(=N\Nc1ccccc1)Sc1nncn1C	nt	-11%	-2%	-6%	?	5%
CCOC(=O)C1CCCN(C/C(O)=C(\C#N)c2nc(-c3ccccc3)cs2)C1 (stereo not given)	14%[10 µM]	-24%	0%	32µM*	-16%	-11%
CCC(C)(C)NC(=O)C(c1cccn1C)N(C(=O)Cn1nnc2ccccc21)c1ccc(OC)cc1OC (stereo not given)	-7%[10 µM]	-1%	-2%	11µM*	-8%	-4%
CC1Cc2nc(SCC(=O)Nc3nc4ccccc4s3)n(C)c(=O)c2S1 (stereo not given)	21%[10 µM]	-7%	4%	10%	?	-16%
CCOc1cc(S(=O)(=O)Nc2ccc(Cl)cn2)ccc1Cl	11%[10 µM]	0%	-10%	-12%	-4%	-18%
CCN(CC)c1ccc(NC(=O)c2cc(OC)cc(OC)c2)c(C)c1	-113%[0.074 µM]	-7%	-11%	-2%	?	3.2µM*
COc1ccc(NC(=O)N2CC3(CCN(C(=O)c4ccncc4)CC3)C2)cc1	-9%	-3%	nt	4%	nt	nt
O=C(NC1CCCCC1)C(c1cccnc1)N(C(=O)c1ccc(Cl)nc1)C1CCCCC1 (stereo not given)	-19%	nt	-3%	8%	-8%[46 µM]	2%
Cc1sc(NC(=O)c2cc(-c3ccccc3)nc3ccccc23)c(C(N)=O)c1C	-2%[10 µM]	-9%	6%	8%	?	-3%
CCc1ccc(S(=O)(=O)Nc2cc(SCC(=O)O)c(O)c3ccccc23)cc1	?	nt	?	14µM*	nt	12%[9.22 µM]
C/C(=N\Nc1nc2c(s1)CCCC2)c1ccccc1	-16%	-30%	?	25µM*	-20%	-33%
Cc1ccc(-c2noc(CCC(=O)N(C)c3ccccc3C)n2)cc1	2%	14µM*	-11%	-4%	?	?
COc1ccc(Oc2ncc3nc(C)c(=O)n(C[C@H]4CCCO4)c3n2)cc1	-9%	nt	nt	?	0%	nt
COCCNC(=O)/C(C#N)=C/c1cccc(/C=C(\C#N)C(=O)NCCOC)c1	nt	25µM*	-3%	?	?	12%
O=C1NN(c2ccc(Cl)c(Cl)c2)C(=O)/C1=C/c1cccc(OC(=O)c2cccs2)c1	6%	10µM*	4%	?	1%	-3%
O=[N+]([O-])c1cc(S(=O)(=O)NCCCN2CCOCC2)ccc1Cl	24%[10 µM]	-17%	?	-5%	-3%	-4%
COc1ccc(C(=O)c2coc3c2C(=O)C(=O)c2ccccc2-3)cc1	20%[10 µM]	nt	?	nt	nt	13%[9.22 µM]
